# KinaseGlo FLuc: counter-screen: inhibitors of Kinase-Glo firefly luciferase | Q27757 | Potency, µM (doses to about 38.3 µM), for inactives: top-dose activity change, negative = inhibition, usual class: inhibitors | Kinase-Glo luciferase, ATP luminescence, 8 min | 200,000 tested, 0.28% active | AID 1379; note: nearly all actives have a fitted effect of over 60% in size
#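 Kinase-Glo luciferase light output from ATP and luciferin was measured with 10 uM ATP, within the enzyme's linear range. Buffer: 50 mM imidazole pH 7.2, 50 mM KCl, 7 mM MgCl2, 0.01% Tween 20, 0.05% BSA; luminescence read after 8 min at ambient temperature.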
# ALDH1A1 block: ALDH1A1 (human) enzyme inhibition. Purified ALDH1A1, NADH fluorescence, propionaldehyde substrate. Potency, µM (top dose mostly 75.3 µM), for the others: at the highest dose activity, negative = inhibition, most hits filed as inhibitors. 220,000 tested, 7.3% active. AID 1030; active = well fitted inhibition curve with a large enough effect, not every such curve was filed as active; inconclusive = small, poorly fitted or top-dose-only effect, or another doubt; inactive = no such curve, though single readings can be large or run the other way;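 note: plate controls were no enzyme wells and a reference inhibitor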
# HPGD block: blocks human HPGD enzyme activity; P15428; purified HPGD, NADH fluorescence kinetic, PGE2 substrate; Potency, µM, for the others: at the top dose activity change, negative = inhibition, hits mostly inhibitors; 150,000 tested, 4.3% active; AID 894; active = well fitted inhibition curve with a large enough effect, not every such curve was filed as active; inconclusive = small, poorly fitted or top-dose-only effect, or another doubt; inactive = no such curve, though single readings can be large or run the other way
# Target sequence (P15428 whole entry, looked up): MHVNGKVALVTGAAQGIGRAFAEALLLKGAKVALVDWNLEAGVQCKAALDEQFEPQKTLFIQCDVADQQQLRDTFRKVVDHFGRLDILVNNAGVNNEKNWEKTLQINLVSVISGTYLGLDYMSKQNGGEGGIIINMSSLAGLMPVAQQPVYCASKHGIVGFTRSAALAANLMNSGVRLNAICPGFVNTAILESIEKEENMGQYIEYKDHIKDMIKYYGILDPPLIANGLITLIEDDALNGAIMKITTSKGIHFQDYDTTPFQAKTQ
#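 20 nM HPGD preincubated 15 min at room temperature with compound in 50 mM Tris-HCl pH 8, 0.01% Tween 20. Started with 1 mM NAD+ and 30 uM prostaglandin E2; NADH fluorescence (360/450 nm) read 5 times over 30-s intervals, last minus first.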
# IMPase Li inh: IMPase inhibition in cells with lithium potentiation | 210,000 tested, 0.35% active | AID 1457 | Potency, µM (highest dose often 59.4 µM), for inactives: top-dose activity, negative = IMPase inhibition, most hits filed as inhibitors | CHO-M1 cells, IP1 TR-FRET (IP-One), carbachol + lithium;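 note: IP1 builds up when IMPase is blocked and the TR-FRET signal falls; plate controls were basal vehicle for no effect and high inhibitor control for full effect; nearly all actives have a fitted effect of over 50% in size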
#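 Test compounds were applied to CHO-M1 cells previously cultured for 16–30 h at 2000 per well. A small lithium amount accompanied them; after 30 min at 37C, IP1 was quantified by TR-FRET.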
# Lamin A splicing: LMNA splicing modulation. Potency, µM (doses to about 46.1 µM), inactives show at the highest dose ratio change, negative = inhibition, actives largely listed as inhibitors. HeLa LMNA splicing GFP/RFP minigene ratio, 48 h. 200,000 tested, 0.01% active; active = well fitted inhibition curve with a large enough effect in the signal ratio, with a control signal flat, not every such curve was filed as active; inconclusive = small, poorly fitted or top-dose-only effect, or effect the other way, or a change in a side signal; the % refers to the signal ratio
#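 S3 HeLa cells stably expressing lamin A-EGFP splicing minigene plus DsRed2, 600 cells/well, 48 h compound exposure at 37C. Laser-scanning cytometry; analysed as GFP (500-530 nm)/RFP (575-640 nm) total intensity ratio; 0.5% DMSO vehicle.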
# * hit, by the source's call; ? = inconclusive; · = no result given; [ ] = another dose, or the depositor's remark. Sampled rows, rich in hits. Any-hit rate of the full collection: about 9%. Unless noted, calls come from the whole dose curve; as a rule, active = well fitted curve in the direction sought with a large enough effect; inconclusive = small, poorly fitted or top-dose-only effect, or another doubt; inactive = no such curve, though single readings can be large; an effect the other way counts as inactive or inconclusive. Unless noted, % is set by controls: 0 for no effect and ±100 for the full control effect; potency is the fitted concentration of half-maximal effect.
SMILES,KinaseGlo FLuc,ALDH1A1 block,HPGD block,IMPase Li inh,Lamin A splicing
CC(C)COc1ccc(C(=O)NC(CC(C)C)C(=O)O)cc1 (stereo not given),·,2%,·,·,-4%
COC(CNC(=O)C1CCN(C(=O)c2cc3oc(C)cc3n2Cc2c(F)cccc2Cl)CC1)OC,·,?,·,-19%,·
CCOc1ccc(NC(=S)N(Cc2ccc(N(C)C)cc2)Cc2ccco2)cc1,-2%,8.9µM*,-14%,0%[38.3 µM],-23%
Cc1cc(-c2nsc(=O)o2)c(S(C)(=O)=O)s1,6%,2.8µM*,4.5µM*,-16%[38.3 µM],-9%
Cc1cc(Cl)ccc1OCCCC(=O)NCC1CCCO1 (stereo not given),-3%,10%,11µM*,1%[38.3 µM],6%
Cc1ccc2c3c1C(=O)C(=O)N3C(C)(C)CC2C (stereo not given),-4%,-1%,-4%,1%[38.3 µM],6%
COc1ccc(C(=O)N2CCC[C@@]3(CCN(C(=O)Nc4cccc(C#N)c4)C3)C2)cc1,-3%,-4%,-9%,?,·
O=C(NC1CCCCC1)N1CCc2ccccc2C1,0%,-5%,·,8%,3%[46 µM]
O=C1N=C(N2CCOCC2)SC1=C1CCCCC1,?,2µM*,-29%,23%[38.3 µM],?
COc1ccccc1/C=C/C1C(C(=O)OCC(C)C)=C(C)N=C2SCCC(=O)N21 (stereo not given),1%,22µM*,·,10%,·
O=C(O)c1cc(-c2ccccc2)nc2ccccc12,-1%,7%,-5%,-11%,?
O=C1OCCC1Sc1nnc(-c2cccnc2)n1-c1ccccc1F (stereo not given),5%,0%,·,-4%,-2%[9.22 µM]
c1ccc(COn2c(-c3ccccc3)nc3c2CCc2nonc2-3)cc1,·,8.9µM*,·,·,?
CCOC(=O)CSc1nc2c(sc3ccccc32)c(=O)n1CCCN1CCOCC1,5%,14µM*,-22%,21%,-8%
O=C(N/N=C/c1ccccn1)c1sc2ccccc2c1Cl,·,11µM*,·,·,·
Cc1ccc(NN2C(=O)C=C(c3ccccc3)C2=O)cc1,-4%,16µM*,·,25%,?
O=C(c1ccco1)N1CCN(S(=O)(=O)c2ccc(Br)s2)CC1,-1%,8.9µM*,?,21%[38.3 µM],-11%
O=C1c2cccnc2-c2ncccc21,-4%,-14%,-20%,-1%[38.3 µM],8%
O=C(NC1CCCC1)c1ccc2nc[nH]c2c1,2%,2%,-26%,7%[38.3 µM],-3%
COCCCN1C(=O)C(=O)/C(=C(/O)c2ccc(OC(C)C)c(C)c2)C1c1ccncc1 (stereo not given),3%,0%,-4%,10µM*,9%
C[C@@H](c1ccccc1)N1C(=O)[C@H]2[C@@H]3[C@H](O)[C@H](O)CC(=O)[C@H]3CC[C@H]2C1=O,·,0%[13.5 µM],·,·,·
COc1cccc(-c2ccc(=O)n(CC(=O)Nc3ccc(S(=O)(=O)NCC(C)C)cc3)n2)c1,-1%,2%,·,-7%,·
CCNC(=O)c1sc(=S)n(CC)c1N,-1%,?,18µM*,1%[38.3 µM],8%
Cn1c(SCC(=O)N2c3ccccc3CCc3ccccc32)nnc1-c1cc2ccccc2cc1O,2%,?,-3%,5%,-8%
Cc1ccc(S(=O)(=O)Nc2ccccc2CNc2ncc(Br)cc2Br)cc1,0%,?,-18%,4%,?
SMILES,KinaseGlo FLuc,ALDH1A1 block,HPGD block,IMPase Li inh,Lamin A splicing
C/C(Cl)=C/Cn1c(SCc2ccc(Cl)cc2)nc2c1c(=O)[nH]c(=O)n2C,-1%,?,-5%,20%[38.3 µM],11%
O=C(/C=C/c1ccc(Br)o1)NC(c1ccccc1)c1ccccc1,0%,22µM*,8%,16%,?
COc1ccccc1Cn1nnc2c(=O)[nH]c(C3CCN(C(=O)c4ccc(C)cc4)CC3)nc21,-1%,1%,?,-3%[38.3 µM],25%
O=c1ccsn1Cc1ccccc1,3%,?,20µM*,26%[38.3 µM],7%
COc1ccc(CNC(=O)c2sc(=S)n(-c3ccc(OC)cc3)c2N)cc1,-3%,19µM*,32µM*,26%[38.3 µM],-7%
O=C(CSc1ncnc2c1oc1ccccc12)Nc1nccs1,·,9%,·,?,·
COc1ccc(S(=O)(=O)Nc2cc3c(cc2C(C)=O)OCO3)cc1,-1%,0%,·,9%,·
CCCNS(=O)(=O)c1ccc(CCC(=O)NCc2ccco2)cc1,3%,2.2µM*,-13%,11%[38.3 µM],6%
COC(=O)c1ccc(N2CCOCC2)c(F)c1,-3%,10%,-2%,1%[38.3 µM],-10%
Cc1cc(NCc2ccncc2)ccc1Br,1%,22µM*,·,1%,·
COC(=O)c1ccc(NC(=O)CNCc2ccncc2)cc1,3%,22µM*,0%,-6%,-6%
CCS(=O)(=O)c1ccc(C(=O)NC2CC2)c(Cl)c1Cl,-1%,-7%,·,2%,11%[46 µM]
Clc1ccc(-n2nnc(-c3nccs3)n2)cc1Cl,·,25µM*,·,-13%,·
c1ccc(-c2cc3c(nn2)CCc2nonc2-3)cc1,-5%,?,-19%,6%[38.3 µM],12%
O=C(O)COc1ccc(/C=N/n2c(COc3ccccc3)nc3ccccc3c2=O)cc1,·,?,·,·,-8%
CCOC(=O)c1c(C)[nH]c(CCC(=O)Nc2ccc(C)c(F)c2)c1C,·,·,·,·,-24%[46 µM]
Cc1ccc(NC(=O)c2ccc(Nc3c([N+](=O)[O-])cc([N+](=O)[O-])cc3[N+](=O)[O-])cc2)cc1,-1%,0.56µM*,-7%,7%,?
Cc1ccc(CC(=O)N2CCN(C(=O)c3ccco3)CC2)cc1,-1%,?,·,3%,3%[46 µM]
COc1ccc(C2NC(=O)NC(O)(C(F)(F)F)C2C(=O)c2ccccc2)cc1OC (stereo not given),3%,32µM*,-5%,-9%[38.3 µM],4%
CCOc1ccccc1CNC(=O)CN1C(=O)C2CCCCN2c2ccc(C(=O)N(C)C)cc21 (stereo not given),·,·,·,·,11%[46 µM]
CCOC(=O)Cn1c(=O)c2c(nc(N3CCOCC3)n2C)n(C)c1=O,-2%,1%,-7%,18%[38.3 µM],0%
O=C(Nc1cc(-c2ccccc2)[nH]n1)c1ccc(Cl)cc1,·,-8%,·,·,·
COc1ccc(CCN2C(=S)N(C)C(=O)C2CC(=O)Nc2ccc(F)cc2)cc1 (stereo not given),·,1.3µM*,·,·,?
COc1cccc(NC(=S)N2CCCC2c2ccc(OC)c(OC)c2)c1 (stereo not given),·,1%,·,1%,·

# Screening results deposited in PubChem by National Center for Advancing Translational Sciences (NCATS).
